# Only some compounds are listed: those with a hit (about 19% of all), similar ones and a draw of the others.
# TGFb SMAD3 inh – qHTS for Inhibitors of TGF-b; 1.2% of 410,000 active; HepG2 CAGA-GFP TGF-b/SMAD3 reporter, GFP fluorescence, 18 h; TGF-beta stimulated, 500 pg/mL final; Potency, µM (top dose mostly 46.1 µM), most hits filed as inhibitors; further: nearly all actives have a fitted effect of over 65% in size
#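 HEPG2 CAGA-GFP reporter cells (1000/well, DMEM with 1% FBS) received compounds, then recombinant TGF-beta at 500 pg/mL final for 18 hours at 37 degrees C. Per-cell GFP summed per well was normalised to unstimulated and stimulated DMSO controls before curve fitting.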
# ASM inhibitor – Inhibitors of Secretory Acid Sphingomyelinase (S-ASM): qHTS; Sphingomyelin phosphodiesterase (Homo sapiens), P17405; placental ASM, HMU-PC fluorogenic substrate, 60 min; Potency, µM (doses to about 57.5 µM), most hits filed as inhibitors; 0.006% of 340,000 active
# Target sequence (P17405 47-631 limits assumed): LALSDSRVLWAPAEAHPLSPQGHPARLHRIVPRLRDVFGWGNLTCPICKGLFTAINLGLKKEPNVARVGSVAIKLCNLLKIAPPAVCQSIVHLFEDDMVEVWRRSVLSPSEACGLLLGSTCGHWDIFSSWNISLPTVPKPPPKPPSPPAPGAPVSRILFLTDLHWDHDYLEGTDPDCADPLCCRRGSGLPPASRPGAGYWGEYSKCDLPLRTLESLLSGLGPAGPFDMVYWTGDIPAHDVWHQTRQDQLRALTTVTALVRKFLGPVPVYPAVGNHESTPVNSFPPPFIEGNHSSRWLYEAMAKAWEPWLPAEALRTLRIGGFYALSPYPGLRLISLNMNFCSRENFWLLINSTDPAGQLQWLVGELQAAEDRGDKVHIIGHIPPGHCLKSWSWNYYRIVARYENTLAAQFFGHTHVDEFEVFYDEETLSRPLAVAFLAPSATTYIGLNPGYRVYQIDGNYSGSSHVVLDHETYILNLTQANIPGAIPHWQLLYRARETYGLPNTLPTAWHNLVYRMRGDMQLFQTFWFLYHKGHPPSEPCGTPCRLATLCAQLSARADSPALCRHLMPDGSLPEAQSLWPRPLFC
#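 Fluorescence read-out (Ex 386 nm, Em 447 nm) after stopping the reaction at pH 10. Enzyme: ASM from human placenta; substrate HMU-PC0, 9 uM final; 60 min, 37 °C. Compound preincubation 10 min, ambient temperature.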
# HepG2 viability – qHTS for Inhibitors of TGF-b: Cytotox Counterscreen | 0.76% of 410,000 active | Potency, µM (highest dose often 46.1 µM), actives largely listed as cytotoxic | HepG2 CAGA-GFP viability, ATP luminescence, 18 h
#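 HepG2 CAGA-GFP cells (1000/well, DMEM with 1% FBS) received compound, then TGF-beta at 500 pg/mL final, and were incubated 18 hours at 37 degrees C. Viability was read by CellTiter-Glo luminescence. Media-only wells were set as complete cell-killing and DMSO as no toxicity.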
# DT40 TDP1 no CPT – qHTS for Inhibitors of human tyrosyl-DNA phosphodiesterase 1 (TDP1): qHTS in cells in absence of CPT. Potency, µM (doses to about 46.2 µM), hits mostly inhibitors. DT40 Tdp1-/- hTDP1 cells, no CPT, ATP luminescence, 48 h. AID 686978, 2013. 15% of 420,000 active; further: nearly all actives have a fitted effect of over 55% in size
#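 Luminescent ATP content (CellTiter-Glo) served as the growth readout. Knockout chicken DT40 cells expressing human TDP1 were exposed to compounds without camptothecin for a minimum 48 hr at 37 °C.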
# TDP1 cell CPT – qHTS for Inhibitors of human tyrosyl-DNA phosphodiesterase 1 (TDP1): qHTS in cells in presence of CPT; chicken DT40 Tdp1-/-;hTDP1 cells + 20 nM CPT, ATP luminescence, 48 h; Potency, µM (series often up to 46.2 µM), hits mostly inhibitors; 12% of 420,000 active; AID 686979, 2013; further: nearly all actives have a fitted effect of over 55% in size
#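 Chicken DT40 Tdp1-/- cells complemented with human TDP1, 400 cells/well, exposed to compounds plus 20 nM camptothecin for at least 48 h at 37 C; viability read as ATP content by CellTiter-Glo luminescence.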
# IL1B secr inh – qHTS for Inhibitors of Inflammasome Signaling: IL-1-beta AlphaLISA Primary Screen | THP-1 LPS/ATP IL-1B secretion, AlphaLISA, 16 h; hits give low values | activity change, % at 57.5 µM | 4.7% of 360,000 active | AID 743279, 2014; in the data active means activity change below about -50%; inconclusive means mostly about -30% to -49%
#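 THP-1 cells pretreated 1 hr with compounds (up to 57.5 uM final), then stimulated with LPS (250 ng/mL final) plus ATP (1.25 mM final); secreted IL-1B measured by AlphaLISA after 16 hr, decreased signal indicating inhibition.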
# Numbers stand for hits; n = inactive; u = inconclusive; x = not tested or not shown; [ ] = dose if it differs, or a comment. Unless noted, the call rests on the fitted dose curve; in most records, active means well fitted curve in the direction sought with a large enough effect; inconclusive means small, poorly fitted or top-dose-only effect, or another doubt; inactive means no such curve, though single readings can be large; an effect the other way counts as inactive or inconclusive.
SMILES,TGFb SMAD3 inh,ASM inhibitor,HepG2 viability,DT40 TDP1 no CPT,TDP1 cell CPT,IL1B secr inh
C#CC[N+](C)(C)CC#Cc1ccccc1,n,n,n,n,n,-66
Brc1ccc(CNc2nc3ccccc3n2CCN2CCCCC2)cc1,u,n,n,23µM,u,u
Nc1ccccc1SC1CC(=O)N(c2ccc(Cl)c(Cl)c2)C1=O (configuration not stated),u,n,n,13µM,26µM,u
Cc1cc(C)nc(SCc2ccc(C(=O)NNC(=O)Nc3cccc(Cl)c3)cc2)n1,u,n,n,13µM,21µM,-100
Clc1cccc(CON/C=N/c2ncnc3sccc23)c1,n,n,n,10µM,18µM,n
Cc1onc(-c2ccccc2Cl)c1C(=O)N1CC(C)OC(C)C1 (configuration not stated),n,n,n,n,n,n
CC(=O)CCC(=O)NC1CCCc2c1cnn2-c1ccc(C(C)(C)C)cc1 (configuration not stated),n,n,n,u,u,n
Cc1cc(OCC(O)CN2CCc3ccccc3C2)ccc1Cl (configuration not stated),u,n,n,u,n,-62
COc1ccc(-c2cnc(C)o2)cc1S(=O)(=O)Nc1ccc(C)c(N(C)C)c1,n,x,n,n,n,x
Cc1cccn2c(=O)c(C(=O)NC3CCCCC3C)c(O)nc12 (configuration not stated),n,n,n,15µM,u,n
COc1ccc(CNC(=O)C2CCCN(c3nnc(C)c4c(C)n(-c5ccc(C)cc5)nc34)C2)cc1 (configuration not stated),u,x,n,20.6µM,13µM,x
CC(=O)N1CCN(CCS(=O)(=O)c2cc(Cl)ccc2Cl)CC1,n,n,n,u,u,-65
CCCCn1c(N)c(N(CCC(C)C)C(=O)C2=NN(c3ccccc3)C(=O)CC2)c(=O)[nH]c1=O,n,n,n,n,n,n
COc1ccc(C(=O)OCC(=O)N(C)C2CCS(=O)(=O)C2)cc1Br (configuration not stated),n,n,n,n,n,n
CC1(C(=O)NCCC(F)(F)F)Cc2c(-c3ccccc3)ccnc2O1 (configuration not stated),n,x,n,5.8µM,6.5µM,n
CCOC(=O)C1CCN(C(=O)c2ccc3c(c2)N=C(CC)c2cc(C)ccc2S3)CC1,10µM,x,n,u,15µM,x
COc1ccc(OCc2ccc(-c3nc(C#N)c(NCc4ccccc4)o3)o2)cc1,u,x,n,u,u,x
CCOc1cc(C2NC(=O)NC(c3ccccc3)=C2C(C)=O)ccc1OC(C)=O (configuration not stated),n,n,n,n,n,n
CC(=O)C1CCC2C3CC(O)C4=CC(=O)CCC4(C)C3C(=O)CC12C (configuration not stated),n,n,n,n,n,n
CCOc1ccc(/C=N/NC(=O)c2nnn(-c3nonc3N)c2-c2cccs2)cc1,n,n,n,n,n,n
CCCOc1cccc(-c2nn(-c3ccccc3)cc2/C=C(\C#N)C(=O)NCCCn2ccnc2)c1,n,n,n,u,u,-58.2
COc1ccc(-c2onc(C)c2C)cc1S(=O)(=O)N1c2ccccc2CC1C (configuration not stated),u,x,n,u,23µM,x
COc1ccc(NC(=S)N2CCN(c3ccc4c(c3)C3CCN(C(=O)OCc5ccccc5)C4C3)CC2)c(OC)c1 (configuration not stated),n,x,n,5.2µM,7.3µM,n
CCN(C(=O)c1sc2nc3n(c(=O)c2c1C)CCCCC3)c1ccc(OC)cc1,n,x,n,u,u,x
CC(=O)c1cccc(S(=O)(=O)N2CCCC(c3nc4c(nnn4Cc4cccc(Cl)c4)c(=O)[nH]3)C2)c1 (configuration not stated),n,u,n,u,u,u
SMILES,TGFb SMAD3 inh,ASM inhibitor,HepG2 viability,DT40 TDP1 no CPT,TDP1 cell CPT,IL1B secr inh
Clc1cccc(-c2ccc(/C=N/n3cnnc3)o2)c1,n,n,n,n,n,-54
Cc1cccc(C(=O)N2CC3(C)CC2CC(C)(C)C3)c1 (configuration not stated),n,n,n,23µM,21µM,n
CCOc1ccc(-c2nc(C#N)c(NCC3CCCO3)o2)cc1 (configuration not stated),n,n,n,n,n,n
CC(C)(C)c1cc(C(=O)NCc2ccccc2)ccn1,n,n,n,u,13µM,n
C[C@H](c1ccccc1)N1C[C@@H](COCc2ccccc2)Oc2cc(N3CC[C@@H](N(C)C)C3)ccc2S1(=O)=O,x,x,x,u,18.4µM,n
CCCN(C(=O)c1cc2c(=O)n(CC)c3ccccc3c2s1)c1ccccc1F,n,x,n,6.5µM,8.2µM,x
O=C(CCCl)Nc1nc2c(s1)CCc1ccccc1-2,u,n,10µM,5.8µM,13µM,-97.6
COc1ccc(Nc2sc(C(=O)c3ccccc3)c(N)c2C(=O)Nc2cc(C)ccc2C)c(OC)c1,u,x,n,u,u,x
COc1ccc(-c2nc(SCC(=O)Nc3ccccc3)c(-c3ccc(F)cc3)[nH]2)cc1OC,u,x,n,u,u,x
CC(OC(=O)c1n[nH]c2ccccc12)C(=O)Nc1ccccc1[N+](=O)[O-] (configuration not stated),u,n,n,14.6µM,u,n
CCCn1c(=O)c2ccccc2n2c(SCC(=O)N3CCc4ccccc4C3)nnc12,n,n,n,u,u,n
O=C1Nc2ccccc2/C1=C/c1ccccc1Cl,u,n,n,u,n,n
C=CCOc1ccc(C2C(C#N)=C(N)N(Nc3ccccc3)C3=C2C(=O)CCC3)cc1OC (configuration not stated),n,n,n,16.4µM,u,n
CN1CCc2nc3sc(C(=O)c4ccc(F)cc4)c(N)c3cc2C1,n,x,n,u,u,x
O=C(N/N=C/c1ccc(N2CCOCC2)cc1)C1COc2ccccc2O1 (configuration not stated),n,n,n,n,n,n
COc1ccc(C(CNC(=O)CCNS(=O)(=O)c2ccc(C)cc2)N2CCOCC2)cc1 (configuration not stated),n,n,n,n,n,n
Cc1ccc(C(=O)N2CCN(c3cccc(Cl)c3)CC2)cc1C,n,n,n,26µM,u,n
CCn1c(=O)c2cc(C(=O)N(C)c3ccccc3F)sc2c2ccccc21,n,n,n,15µM,u,-72
Cc1sc2ncnc(SC(C)C(=O)N3c4ccccc4Sc4ccccc43)c2c1C (configuration not stated),n,n,n,23µM,21µM,n
N#CCCCC1(CCCC#N)OCCO1,n,n,n,n,n,n
CS(=O)(=O)N(CC(=O)NCc1ccc(Cl)cc1)C1CCCCC1,n,n,n,14.6µM,20.6µM,n

# Screening data: PubChem, National Center for Advancing Translational Sciences (NCATS)
